Source: PubChem BioAssay AID1159580 (chemical genetic matrix, 2015)
The campaign covered roughly 5,500 compounds. About 2,000 (36%) were called active. Another 18% or so got no clear call; they are omitted. Rule as the data show it: active = normalized growth mostly below about 0.91 (no sharp cut-off); inconclusive = no clear call, values can overlap the other calls; inactive = mostly above about 0.92. The list shows a part of the results.

Assay: chemical genetic growth profiling, strain panel (AID 1159580);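 also: tested at 20 µM; growth read once vehicle control cultures reached saturation at 30 °C; 1 = growth at the plate median or of vehicle wells; lower values mean less growth of the strain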
Conditions: growth OD

Measured: normalized growth

COc1ccc2c(c1)OC/C(=C\c1ccc(OC)c(O)c1)C2=O
active: S. cerevisiae deletion strains, locus YKL009W, strain mrt4, hits give low values 0.843 | S. cerevisiae deletion strains, locus YKL085W, strain MDH1 (second series), hits give low values 0.915 | S. cerevisiae deletion strains, locus YKL085W, strain MDH1, hits give low values 0.915 | S. cerevisiae deletion strains, locus YKL160W, strain elf1, hits give low values 0.831 | S. cerevisiae deletion strains, locus YKL190W, strain CNB1, hits give low values 0.81 | S. cerevisiae deletion strains, locus YKR001C, strain vps1, hits give low values 0.651 | S. cerevisiae deletion strains, locus YLL001W, strain dnm1, hits give low values 0.823 | S. cerevisiae deletion strains, locus YLR027C, strain aat2, hits give low values 0.84 | S. cerevisiae deletion strains, locus YLR039C, strain RIC1, hits give low values 0.51 | S. cerevisiae deletion strains, locus YLR058C, strain SHM2, hits give low values 0.774 | S. cerevisiae deletion strains, locus YLR102C, strain apc9, hits give low values 0.824 | S. cerevisiae deletion strains, locus YLR221C, strain rsa3, hits give low values 0.841 | S. cerevisiae deletion strains, locus YLR258W, strain gsy2, hits give low values 0.891 | S. cerevisiae deletion strains, locus YLR262C, strain YPT6 (second series), hits give low values 0.719 | S. cerevisiae deletion strains, locus YLR262C, strain YPT6, hits give low values 0.423 | S. cerevisiae deletion strains, locus YLR268W, strain sec22, hits give low values 0.709 | S. cerevisiae deletion strains, locus YLR320W, strain mms22, hits give low values 0.652 | S. cerevisiae deletion strains, locus YLR330W, strain CHS5, hits give low values 0.467 | S. cerevisiae deletion strains, locus YLR342W, strain FKS1 (second series), hits give low values 0.702 | S. cerevisiae deletion strains, locus YLR342W, strain FKS1, hits give low values 0.885 | S. cerevisiae deletion strains, locus YLR371W, strain rom2, hits give low values 0.584 | S. cerevisiae deletion strains, locus YLR418C, strain cdc73, hits give low values 0.322 | S. cerevisiae deletion strains, locus YML016C, strain PPZ1, hits give low values 0.791 | S. cerevisiae deletion strains, locus YML032C, strain rad52, hits give low values 0.787 | S. cerevisiae deletion strains, locus YML120C, strain ndi1, hits give low values 0.858 | S. cerevisiae deletion strains, locus YML124C, strain tub3, hits give low values 0.865 | S. cerevisiae deletion strains, locus YMR058W, strain fet3, hits give low values 0.846 | S. cerevisiae deletion strains, locus YMR078C, strain ctf18, hits give low values 0.458 | S. cerevisiae deletion strains, locus YMR125W, strain sto1, hits give low values 0.863 | S. cerevisiae deletion strains, locus YMR205C, strain PFK2, hits give low values 0.768 | S. cerevisiae deletion strains, locus YMR223W, strain ubp8, hits give low values 0.761 | S. cerevisiae deletion strains, locus YMR307W, strain GAS1, hits give low values 0.557 | S. cerevisiae deletion strains, locus YNL067W, strain RPL9B, hits give low values 0.774 | S. cerevisiae deletion strains, locus YNL071W, strain lat1, hits give low values 0.369 | S. cerevisiae deletion strains, locus YNL233W, strain BNI4, hits give low values 0.448 | S. cerevisiae deletion strains, locus YNL250W, strain rad50, hits give low values 0.885 | S. cerevisiae deletion strains, locus YNL271C, strain bni1, hits give low values 0.865 | S. cerevisiae deletion strains, locus YNL298W, strain CLA4, hits give low values 0.895 | S. cerevisiae deletion strains, locus YNL307C, strain MCK1, hits give low values 0.127 | S. cerevisiae deletion strains, locus YNL322C, strain KRE1, hits give low values 0.793 | S. cerevisiae deletion strains, locus YNR052C, strain pop2, hits give low values 0.885 | S. cerevisiae deletion strains, locus YOL147C, strain pex11, hits give low values 0.542 | S. cerevisiae deletion strains, locus YOR001W, strain rrp6, hits give low values 0.848 | S. cerevisiae deletion strains, locus YOR069W, strain VPS5, hits give low values 0.807 | S. cerevisiae deletion strains, locus YOR070C, strain gyp1, hits give low values 0.882 | S. cerevisiae deletion strains, locus YOR083W, strain WHI5, hits give low values 0.869 | S. cerevisiae deletion strains, locus YOR106W, strain vam3, hits give low values 0.847 | S. cerevisiae deletion strains, locus YOR136W, strain idh2, hits give low values 0.796 | S. cerevisiae deletion strains, locus YOR144C, strain elg1, hits give low values 0.766 | S. cerevisiae deletion strains, locus YOR184W, strain ser1, hits give low values 0.472 | S. cerevisiae deletion strains, locus YOR270C, strain vph1, hits give low values 0.661 | S. cerevisiae deletion strains, locus YOR290C, strain snf2, hits give low values 0.789 | S. cerevisiae deletion strains, locus YOR316C, strain cot1, hits give low values 0.882 | S. cerevisiae deletion strains, locus YPL051W, strain arl3, hits give low values 0.836 | S. cerevisiae deletion strains, locus YPL055C, strain LGE1, hits give low values 0.576 | S. cerevisiae deletion strains, locus YPL078C, strain atp4, hits give low values 0.836 | S. cerevisiae deletion strains, locus YPL106C, strain sse1, hits give low values 0.729 | S. cerevisiae deletion strains, locus YPR119W, strain clb2, hits give low values 0.859 | S. cerevisiae deletion strains, locus YPR163C, strain tif3, hits give low values 0.351 | S. cerevisiae deletion strains, locus YPR167C, strain met16, hits give low values 0.811 | S. cerevisiae deletion strains, strain wtn01, hits give low values 0.711 | S. cerevisiae strains, strain wild type, hits give low values 0.663
inactive: S. cerevisiae deletion strains, locus YJR066W, strain TOR1, hits give low values 0.891 | S. cerevisiae deletion strains, locus YKL068W, hits give low values 0.948 | S. cerevisiae deletion strains, locus YKR026C, strain gcn3, hits give low values 0.946 | S. cerevisiae deletion strains, locus YKR091W, strain srl3, hits give low values 0.962 | S. cerevisiae deletion strains, locus YLL026W, hits give low values 0.931 | S. cerevisiae deletion strains, locus YLL041C, strain sdh2, hits give low values 0.955 | S. cerevisiae deletion strains, locus YLR113W, strain HOG1, hits give low values 0.909 | S. cerevisiae deletion strains, locus YLR357W, strain rsc2, hits give low values 0.964 | S. cerevisiae deletion strains, locus YLR370C, strain arc18, hits give low values 0.938 | S. cerevisiae deletion strains, locus YLR384C, strain iki3, hits give low values 0.95 | S. cerevisiae deletion strains, locus YMR129W, hits give low values 0.946 | S. cerevisiae deletion strains, locus YMR231W, strain pep5, hits give low values 0.977 | S. cerevisiae deletion strains, locus YNL183C, strain NPR1, hits give low values 0.924 | S. cerevisiae deletion strains, locus YNL209W, strain ssb2, hits give low values 0.938 | S. cerevisiae deletion strains, locus YNL248C, strain rpa49, hits give low values 0.902 | S. cerevisiae deletion strains, locus YNL322C, strain KRE1 (second series), hits give low values 0.95 | S. cerevisiae deletion strains, locus YNR049C, strain mso1, hits give low values 0.955 | S. cerevisiae deletion strains, locus YOL006C, strain TOP1, hits give low values 0.563 | S. cerevisiae deletion strains, locus YOL012C, strain htz1 0.356 | S. cerevisiae deletion strains, locus YOR061W, strain CKA2, hits give low values 0.93 | S. cerevisiae deletion strains, locus YOR080W, strain dia2, hits give low values 0.925 | S. cerevisiae deletion strains, locus YOR231W, strain MKK1, hits give low values 0.995 | S. cerevisiae deletion strains, locus YOR265W, strain rbl2, hits give low values 0.941 | S. cerevisiae deletion strains, locus YPL240C, strain hsp82, hits give low values 0.929 | S. cerevisiae deletion strains, locus YPL241C, strain CIN2, hits give low values 0.958 | S. cerevisiae deletion strains, locus YPL256C, strain CLN2, hits give low values 0.958 | S. cerevisiae deletion strains, locus YPR141C, strain kar3, hits give low values 0.924
